PI5P4K alpha inh: qHTS for Inhibitors of phosphatidylinositol 5-phosphate 4-kinase (PI5P4K). Phosphatidylinositol 5-phosphate 4-kinase type-2 alpha (Homo sapiens), P48426. PI5P4Kalpha enzyme, ADP-Glo luminescence, 60 min; hits give low values. max response, %. hit rate 1.2% among 330,000; active means max response of -50% or lower; inconclusive means between -30% and -50%; inactive means -30% or higher; further: value at the top dose of about 77 µM; on the % scale 0 is the no-effect control and ±100 the full control effect
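Luminescence from ADP-Glo served as readout of PI5P4Kalpha activity in a qHTS format. Reaction: enzyme, substrate, compound, ATP at 5 microM final, 60 min at RT.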
L3MBTL1 inh: qHTS Assay for the Inhibitors of L3MBTL1; hit rate 0.66% among 230,000; Potency, µM (series often up to 57.1 µM), for the others: at the highest dose activity, negative = inhibition, usual class: inhibitors; AID 485360, 2010; AlphaScreen L3MBTL1–H3K9me1 peptide binding; further: potency means the concentration at half of the fitted maximal effect; on the % scale 0 is the no-effect control and ±100 the full control effect; nearly all actives have a fitted effect of over 60% in size
Target sequence (Q9Y468 whole entry, looked up): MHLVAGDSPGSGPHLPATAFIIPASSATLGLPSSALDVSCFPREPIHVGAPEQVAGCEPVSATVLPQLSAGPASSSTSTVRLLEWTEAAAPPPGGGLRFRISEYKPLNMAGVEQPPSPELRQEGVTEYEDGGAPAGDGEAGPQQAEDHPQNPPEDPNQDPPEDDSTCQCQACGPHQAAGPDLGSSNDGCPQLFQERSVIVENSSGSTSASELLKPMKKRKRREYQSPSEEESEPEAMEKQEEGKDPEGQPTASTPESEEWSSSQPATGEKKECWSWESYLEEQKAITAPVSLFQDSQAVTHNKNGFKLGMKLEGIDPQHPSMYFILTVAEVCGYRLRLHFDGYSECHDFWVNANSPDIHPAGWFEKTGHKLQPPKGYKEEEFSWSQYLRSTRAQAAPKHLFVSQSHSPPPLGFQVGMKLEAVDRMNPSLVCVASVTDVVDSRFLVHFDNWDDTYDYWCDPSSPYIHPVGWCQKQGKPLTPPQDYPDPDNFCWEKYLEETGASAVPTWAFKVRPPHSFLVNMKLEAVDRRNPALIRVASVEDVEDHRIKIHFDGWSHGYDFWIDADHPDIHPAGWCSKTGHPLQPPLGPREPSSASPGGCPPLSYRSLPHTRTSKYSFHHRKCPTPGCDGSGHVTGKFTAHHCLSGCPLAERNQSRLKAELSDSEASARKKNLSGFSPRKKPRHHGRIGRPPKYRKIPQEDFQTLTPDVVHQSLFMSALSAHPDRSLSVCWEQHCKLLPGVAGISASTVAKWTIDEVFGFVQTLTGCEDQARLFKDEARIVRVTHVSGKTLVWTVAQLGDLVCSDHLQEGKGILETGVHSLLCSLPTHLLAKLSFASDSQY
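Read-out is AlphaScreen signal from streptavidin donor and nickel chelate acceptor beads (10 ug/mL final each) bridging L3MBTL1 (50 nM) and biotinylated K9-monomethylated H3(1-15) peptide (75 nM), after 30 min compound exposure at room temperature.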
HP1b chromo inh: HTS for Inhibitors of HP1-beta Chromodomain Interactions with Methylated Histone Tails | hit rate 0.56% among 390,000 | AlphaScreen HP1-beta / biotin-H3K9me3 peptide binding | Chromobox protein homolog 1 (Homo sapiens), P83916 | Potency, µM (doses to about 114 µM), inactives show at the top dose activity change, negative = inhibition, usual class: inhibitors; further: potency means the concentration at half of the fitted maximal effect; nearly all actives have a fitted effect of over 70% in size
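Compound inhibition of the preformed complex between 50 nM HP1-beta and 50 nM biotinylated H3K9me3 peptide was read by AlphaScreen. Buffer was PBS pH 7.4 with 0.01% Tween-20. Incubations ran 30 min at room temperature, with 10 ug/mL donor/acceptor beads.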
JMJD2A Tudor: qHTS Assay for Inhibitors of JMJD2A-Tudor Domain. AlphaScreen JMJD2A-Tudor / H3K4me3 peptide binding. Lysine-specific demethylase 4A (Homo sapiens), O75164. Potency, µM (top dose mostly 114 µM), inactives show top-dose activity change, negative = inhibition, hits mostly inhibitors. hit rate 4.4% among 390,000; further: potency means the concentration at half of the fitted maximal effect; on the % scale 0 is the no-effect control and ±100 the full control effect; nearly all actives have a fitted effect of over 50% in size
BAZ2B block: qHTS Assay for Inhibitors of BAZ2B | Bromodomain adjacent to zinc finger domain protein 2B (Homo sapiens), Q9UIF8 | AlphaScreen BAZ2B-H3K14Ac peptide displacement | Potency, µM (doses to about 114 µM), for inactives: at the highest dose activity change, negative = inhibition, usual class: inhibitors | hit rate 4.4% among 360,000 | AID 504333, 2011; further: potency means the concentration at half of the fitted maximal effect; on the % scale 0 is the no-effect control and ±100 the full control effect; nearly all actives have a fitted effect of over 60% in size
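AlphaScreen displacement: compounds (up to 110uM) incubated 30 min at room temperature with a preformed 50 nM BAZ2B/50 nM biotinylated H3K14Ac peptide complex in PBS pH 7.4 with Tween-20. Donor and acceptor beads at 10 ug/mL final added, 20 min light-protected before reading.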
G9a block: qHTS Assay for Inhibitors of Histone Lysine Methyltransferase G9a. Histone-lysine N-methyltransferase EHMT2 (Homo sapiens), Q96KQ7. G9a H3K9 monomethylation, AlphaScreen, 2 h. Potency, µM (titrated, usually from 102 µM), inactives show at the highest dose activity, negative = inhibition, actives largely listed as inhibitors. hit rate 8.8% among 350,000; further: potency means the concentration at half of the fitted maximal effect; on the % scale 0 is the no-effect control and ±100 the full control effect; nearly all actives have a fitted effect of over 75% in size
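G9a (20 nM) preincubated 15 min RT with compounds, then 500 nM biotinylated H3K9 peptide and 20 uM SAM added; 2 h RT reaction. Monomethyl-H3K9 product detected by AlphaScreen with anti-H3K9me1 antibody, streptavidin donor and anti-rabbit IgG acceptor beads.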
Starred values were filed as active, the others as inactive; u = inconclusive; x = not tested or not shown; [ ] = another dose, or the depositor's remark. Rows were chosen to be rich in hits. Some 11% of all compounds tested hit in one or more screens of this group. Unless noted, the call rests on the fitted dose curve; in most records, active means well fitted inhibition curve with a large enough effect; inconclusive means small, poorly fitted or top-dose-only effect; inactive means no such curve, though single readings can be large or run the other way.

SMILES	PI5P4K alpha inh	L3MBTL1 inh	HP1b chromo inh	JMJD2A Tudor	BAZ2B block	G9a block
CCc1ccc(CN2CCN(C(=O)c3ccco3)CC2)cc1	5.3	x	u	20µM*	31.6µM*	11.2µM*
O=S(=O)(c1ccc2c(c1)OCCO2)N1CCN(S(=O)(=O)c2ccc(Cl)cc2F)CC1	x	x	x	-8.2%	x	x
Cc1ccc(-c2[nH]ncc2CNCc2ccccc2)cc1	x	x	36.3%	-13.5%	x	x
CCn1c2ccccc2c2cc(CN3CCN(S(=O)(=O)Cc4ccccc4)CC3)ccc21	1.4	1.4%	u	1µM*	79.4µM*	7.08µM*
CNC(=S)N(CCc1c(C)[nH]c2ccc(OC)cc12)Cc1ccco1	-2.5	x	-5.6%	u	u	50.1µM*
CC(C)CSc1oc(-c2ccco2)nc1S(=O)(=O)c1ccccc1	u	-5.0%	63.4%	3.5%	-19.6%	35.5µM*
COc1ccccc1NC(=O)c1sc2nc(C)c(C(=O)Nc3ccc(C)cc3C)c(-c3cccs3)c2c1N	x	x	31.7%	5.5%	2.1%	-25.9%[59 µM]
N#C/C(=C/c1ccncc1)c1nc2ccccc2c(=O)[nH]1	-2.7	x	26.3%	-8.6%	-35.5%	44.7µM*
COc1ccc(C(=O)CSc2ccc(-c3ccco3)nn2)cc1	u	-23.0%	21.6%	-31.9%	50.1µM*	22.4µM*
CN1C(=O)C(C)(C)c2cc(S(=O)(=O)N3CCCC3C(=O)Nc3ccc(F)cc3)ccc21 (configuration not stated)	x	x	38.3%	1.8%	-6.6%	1.3%[59 µM]
O=C(NCc1ccccc1)[C@@H]1C[C@H]1[C@@H](NP(=O)(c1ccccc1)c1ccccc1)c1ccccc1	3.5	-2.0%	15.8%	-15.3%	-25.0%	1.5%
CCc1ccc(CN(Cc2ccco2)C(=O)c2ccc(OC)cc2)cc1	x	x	78.7%	-10.4%	31.5%	11.3%[59 µM]
Cc1ccc(C(=O)c2oc3ccccc3c2NC(=O)COc2ccc(C(C)C)cc2)cc1	x	x	36.9%	5.8%	-2.1%	18.1%[59 µM]
CCCCn1c(N)c(N(CCOC)C(=O)c2ccc(-c3ccc(Cl)cc3)o2)c(=O)[nH]c1=O	-0.8	-7.3%	6.0%	-14.5%	u	11.2µM*
COc1ccc(OC)c(NC(=O)Cn2ccc3ccccc3c2=O)c1	x	x	26.3%	-13.1%	-20.6%	-15.3%[59 µM]
CCOC(=O)N1CCN(C(=O)CCC2CCCC2)CC1	-3.0	-0.7%	15.2%	0.7%	-14.0%	-1.9%
Clc1ccc(-c2ccc(CNCc3ccccn3)o2)cc1	13.5	u	-0.7%	79.4µM*	20µM*	u
S=C1NC2=C(CCCC2=C2SCCCS2)C(c2ccccc2)N1 (configuration not stated)	-20.5	x	17.5%	-2.3%[11.4 µM]	u	0.794µM*
O=C(COc1ccc2ccccc2c1)Nc1ccc(Cc2ccncc2)cc1	x	4.5%	60.5%	79.4µM*	u	-9.8%
COc1ccc2c(c1)cc1c(=O)n(CC(=O)NCCCc3ccccc3)nc(C)n12	x	x	30.2%	-13.8%	5.9%	-6.3%[59 µM]
CCN1CCCC1CNC(=O)c1cc(N)ccc1OC (configuration not stated)	0.1	x	u	0.794µM*	x	x
CNS(=O)(=O)c1ccc(Cl)nc1	4.6	4.1%	16.2%	-6.6%	5.2%	-16.4%
O=C(O)c1ccc(N/N=C/C=C/c2ccc([N+](=O)[O-])o2)cc1	u	x	u	44.7µM*	39.8µM*	31.6µM*
Cn1ccnc1SCC(=O)c1ccc(OC(F)F)cc1	1.6	x	-4.5%	-10.2%	-3.7%	u
CCCCCn1c(=N)c(S(=O)(=O)c2ccccc2)cc2c(=O)n3ccccc3nc21	x	x	19.9%	-0.3%	-0.1%	-5.0%[59 µM]
SMILES	PI5P4K alpha inh	L3MBTL1 inh	HP1b chromo inh	JMJD2A Tudor	BAZ2B block	G9a block
O=C(CSc1ccc(-c2ccco2)nn1)c1ccccc1	u	u	-3.9%	u	50.1µM*	7.94µM*
Cc1ccc(NS(=O)(=O)c2cc3c(cc2Cl)CCC(=O)N3)cc1C	x	x	x	-8.2%	x	x
O=C1CCCC2=C1C1(CCSC1)N=C(Nc1nc3ccccc3o1)N2 (configuration not stated)	x	x	x	-2.1%	x	x
Cc1cc(S(=O)(=O)Nc2cc3c(cc2NCc2ccccc2)n(C)c(=O)n3C)ccc1F	x	x	3.9%	-22.6%	u	14.1µM*
CCCNc1nc2c(c(=O)[nH]c(=O)n2C)n1Cc1ccc(F)cc1	4.7	0.6%	37.5%	-16.6%	8.5%	1.0%
Cc1cc(F)ccc1NC(=O)C1CCC(CNS(=O)(=O)c2ccc3c(c2)CCCC(=O)N3)CC1 (configuration not stated)	x	x	23.2%	3.9%	-1.2%	0.3%[59 µM]
COc1ccc(C2C(C(=O)c3sc(C)nc3C)=C(O)C(=O)N2CCCn2ccnc2)cc1 (configuration not stated)	-4.3	x	-3.1%	-28.0%	x	x
COc1cc2c(cc1OC)C[N+](C)(C)CC2	-4.7	8.6%	8.7%	50.1µM*	-6.2%	-9.7%[12.7 µM]
CCOC(=O)c1sc2ncn(CC(=O)Nc3ccc(F)cc3F)c(=O)c2c1C	x	x	41.9%	-5.1%	1.0%	-37.8%[59 µM]
O=C(CCS(=O)(=O)c1ccc(F)cc1)Nc1nc(-c2ccccn2)cs1	2.1	x	23.2%	5.4%	u	u
O=C(O)CSc1ncnc2sc3c(c12)CCCC3	-58.4*	18.4%	7.3%	-12.4%	5.1%	x
CC1CC(C)CN(C(=O)C(C)N(C)CC(=O)Nc2ccc(Cl)cc2)C1 (configuration not stated)	2.4	x	u	7.94µM*	44.7µM*	50.1µM*
COc1ccc(N(Cc2cc3ccc(C)cc3[nH]c2=O)C(=O)c2ccco2)cc1	-12.6	0.5%	34.2%	-1.1%	12.3%	70.8µM*
CCn1c(C(=O)N2CCC(C(=O)NCCc3ccccc3)CC2)cc2sccc21	x	x	24.0%	-8.4%	0.9%	u
